Source: PubChem
CSC inhib: cancer stem cell viability inhibitors, primary screen, luminescence | cancer stem cell-like cells viability | inhibition, % at 7.5 µM | actives 1.1% (n = 300,000) | AID 2717, 2010; in the data active = inhibition above about 75%; inconclusive = no clear call, values can overlap the other calls; tested in HMLE shEcad cells
Gli-Sufu antag: Gli-Sufu pathway antagonists, primary screen, luciferase luminescence, Sufu-KO-LIGHT cells, uHTS; Sufu-KO-LIGHT fibroblasts, Gli luciferase reporter luminescence; inhibition, % at 5 µM; actives 0.74% (n = 340,000); AID 588413, 2011;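 active = inhibition above about 55%, limit read from the data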
Shn3 3UTR inh: reduction of Shn3 3'UTR firefly luciferase signal, primary screen, Schnurri-3 inhibitor project, cell-based, Clone20 osteoblasts, set 2; AID 588674, 2011; inhibition, % at 12.5 µM; actives 0.52% (n = 360,000); Clone20 osteoblast Shn3 3'UTR firefly luciferase, 24 h;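 active = mean inhibition of at least 75% with every replicate also reaching 75%; inconclusive = mean inhibition at least 75% but some replicate below; inactive = mean inhibition below 75%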
PAX8 inh HTS: inhibitors of PAX8-driven TPO luciferase reporter, primary screen, RMG-I cells, single concentration; SteadyGlo, 24 h; inhibition, % at 12.6 µM; actives 1.2% (n = 360,000);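 active = mean replicate inhibition at least 60% with every replicate also reaching 60%; inconclusive = only one of the two criteria is met; inactive = mean below 60% and not all replicates reaching 60%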;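 note: luciferase light reporting Pax8 driven TPO promoter activity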
Mdm2-MdmX inh: inhibitors of human Mdm2-MdmX association, primary screen, cell-based, luminescence, split luciferase, SaOS-2, uHTS | Protein Mdm4 (Homo sapiens) + E3 ubiquitin-protein ligase Mdm2 (Homo sapiens), … | AID 485346, 2010 | inhibition, % at 8 µM | actives 3% (n = 330,000) | SaOS-2 split-luciferase Mdm2/MdmX complementation;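 active = inhibition of at least 50% at 8 µM in the primary screen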
Target sequence (O15151 whole entry, looked up): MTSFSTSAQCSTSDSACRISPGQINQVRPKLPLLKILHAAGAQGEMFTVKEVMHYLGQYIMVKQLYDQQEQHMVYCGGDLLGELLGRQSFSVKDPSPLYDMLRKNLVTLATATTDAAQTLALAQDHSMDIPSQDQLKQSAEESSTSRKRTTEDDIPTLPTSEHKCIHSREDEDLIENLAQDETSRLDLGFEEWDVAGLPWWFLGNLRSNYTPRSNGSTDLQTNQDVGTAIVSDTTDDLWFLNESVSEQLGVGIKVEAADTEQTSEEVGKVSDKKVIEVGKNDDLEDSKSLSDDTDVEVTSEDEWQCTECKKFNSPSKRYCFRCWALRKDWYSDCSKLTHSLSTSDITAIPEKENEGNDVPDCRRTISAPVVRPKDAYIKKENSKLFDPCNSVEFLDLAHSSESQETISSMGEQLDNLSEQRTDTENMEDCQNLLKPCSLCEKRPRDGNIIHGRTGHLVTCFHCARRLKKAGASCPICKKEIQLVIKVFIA
Target sequence (Q00987 whole entry, looked up): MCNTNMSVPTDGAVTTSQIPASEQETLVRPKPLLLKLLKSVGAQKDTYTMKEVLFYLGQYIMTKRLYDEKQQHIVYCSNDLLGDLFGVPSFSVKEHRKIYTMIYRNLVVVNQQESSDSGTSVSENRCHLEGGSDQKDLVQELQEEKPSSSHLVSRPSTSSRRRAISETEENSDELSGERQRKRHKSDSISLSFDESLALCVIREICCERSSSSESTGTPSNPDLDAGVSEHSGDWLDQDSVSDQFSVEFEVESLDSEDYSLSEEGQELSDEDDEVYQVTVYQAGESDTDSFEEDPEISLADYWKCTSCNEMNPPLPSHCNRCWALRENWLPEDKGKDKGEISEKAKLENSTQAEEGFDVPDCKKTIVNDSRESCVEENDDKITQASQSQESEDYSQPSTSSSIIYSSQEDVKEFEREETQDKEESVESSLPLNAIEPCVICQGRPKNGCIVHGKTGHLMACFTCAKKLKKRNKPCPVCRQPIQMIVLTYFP
Beta apoptosis: inhibitors of cytokine-induced beta cell apoptosis, primary screen, luminescence | AID 435005, 2010 | protection from apoptosis, % (concentration not given with the values) | actives 0.8% (n = 300,000) | INS-1E cytokine-induced death, ATP luminescence, 48 h; percent of positive-control rescue, neutral wells zero;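 active = Every replicate reaches about 75%, or at least half do and their mean reaches it too, limit read from the data; inconclusive = At least half of replicates reach the limit but their mean does not; inactive = Under half of replicates reach the limit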;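 note: higher means more ATP so stronger rescue from cytokine killing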
Mdm2-MdmX conf: Mdm2-MdmX complex disruptors, retested hits, confirmation, luminescence, single concentration. actives 55% (n = 10,000). inhibition, % at 8 µM. Mdm2-MdmX binding, luminescent assay. shares compounds with Mdm2-MdmX inh; in the data active = inhibition above about 40%
FLuc counter: full-length luciferase signal inhibition, confirmation, counter-screen for Mdm2/MdmX interaction inhibitor project, cell-based, single concentration, SaOS-2; shares compounds with Mdm2-MdmX inh; SaOS-2 full-length luciferase counterscreen, luminescence; inhibition, % at 8 µM; actives 77% (n = 6,200);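 active = mean inhibition at 8 µM reaching about 37%, which flags the compound as non-specific, limit read from the data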;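 note: p53-null SaOS-2 cells with luciferase driven by a doxycycline-inducible promoter; compound on cells about two nights before reading with doxycycline added after day one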
Hits are given with their value. Hits are enriched below; roughly 4% of the tested compounds scored in any of these assays.

How did C[C@H](NC(=O)C[C@H]1C=C[C@H](NS(=O)(=O)c2cccc(F)c2)[C@H](CO)O1)c1ccccc1 do in these assays?
PAX8 inh HTS: inactive

Results for Cc1sc2ncnc(N3CCC(C(=O)Nc4sc5c(c4C(N)=O)CCC(C)C5)CC3)c2c1C (stereo not drawn) ?
Gli-Sufu antag: inactive; Shn3 3UTR inh: inactive; PAX8 inh HTS: inactive; Mdm2-MdmX inh: 62.1; Beta apoptosis: inactive; Mdm2-MdmX conf: 69.8; FLuc counter: 41.8

What do the screens show for `O=C(Nc1ccc(C(O)(C(F)(F)F)C(F)(F)F)cc1)c1ccc(Cl)c([N+](=O)[O-])c1`?
CSC inhib: 87; Gli-Sufu antag: inactive; Shn3 3UTR inh: inactive; PAX8 inh HTS: inactive; Mdm2-MdmX inh: 55; Beta apoptosis: inactive; Mdm2-MdmX conf: inactive

What do the screens show for `COc1cc(OC)cc(-c2c(-c3ccc(F)cc3)c3cc(-c4ccc(SC)cc4)ccc3n2C)c1`?
Gli-Sufu antag: inactive; Shn3 3UTR inh: inactive; PAX8 inh HTS: inactive; Mdm2-MdmX inh: 53; Beta apoptosis: inactive; Mdm2-MdmX conf: inactive

What do the screens show for `C[C@H](CO)N1C[C@H](C)[C@@H](CN(C)S(=O)(=O)c2ccc(Cl)cc2)Oc2c(NC(=O)Nc3ccc(F)cc3)cccc2C1=O`?
PAX8 inh HTS: inactive

How did O=C(Cc1ccc(NC(=O)C2CCCN(C(=O)C3CCCCC3)C2)cc1)Nc1ccc(C(=O)N2CCOCC2)cc1 (stereo not drawn) do in these assays?
Gli-Sufu antag: inactive; Shn3 3UTR inh: inactive; PAX8 inh HTS: inactive

What do the screens show for `Cc1noc(C)c1NC(=O)Nc1ccc2c(c1)C(=O)N([C@@H](C)CO)C[C@@H](C)[C@@H](CN(C)C(=O)Nc1ccc(C(F)(F)F)cc1)OCCCC[C@@H](C)O2`?
PAX8 inh HTS: inactive

What do the screens show for `Cc1ccc(Cn2c(O)c(N=NC(=S)Nc3ccccc3F)c3ccccc32)cc1`?
CSC inhib: inactive; Gli-Sufu antag: inactive; Shn3 3UTR inh: inactive; PAX8 inh HTS: inactive; Mdm2-MdmX inh: 57.1; Beta apoptosis: inactive; Mdm2-MdmX conf: 60.0; FLuc counter: 48.5

What do the screens show for `COc1ccc(CN(C)C(=O)c2cc(-c3ccc(OC)c(OC)c3)nc3ccccc23)c(OC)c1`?
CSC inhib: inactive; Gli-Sufu antag: inactive; Shn3 3UTR inh: inactive; PAX8 inh HTS: inactive; Mdm2-MdmX inh: 57; Beta apoptosis: inactive; Mdm2-MdmX conf: 46; FLuc counter: 101

What do the screens show for `COc1ccc(C(=O)N/N=C/c2ccccc2OC(=O)c2ccccc2)cc1`?
Gli-Sufu antag: inactive; Shn3 3UTR inh: inactive; PAX8 inh HTS: inactive; Mdm2-MdmX inh: 53; Beta apoptosis: 102; Mdm2-MdmX conf: 41; FLuc counter: 112

What do the screens show for `Cc1cc(N2CCOCC2)c2c(N)c(Br)cc(C)c2n1`?
CSC inhib: inactive; Gli-Sufu antag: inactive; Shn3 3UTR inh: inactive; Mdm2-MdmX inh: 74; Beta apoptosis: inactive; Mdm2-MdmX conf: 71; FLuc counter: inactive

Results for Nc1ccccc1C#CC(=O)c1ccccc1 ?
CSC inhib: inactive; Gli-Sufu antag: inactive; Shn3 3UTR inh: 99; PAX8 inh HTS: inactive; Mdm2-MdmX inh: 96; Beta apoptosis: 91; Mdm2-MdmX conf: 63; FLuc counter: 55

Results for CN(C)CC(=O)Nc1ccc2c(c1)[C@@H]1C[C@@H](CC(=O)NC3CCCC3)O[C@@H](CO)[C@@H]1O2 ?
PAX8 inh HTS: inactive

What do the screens show for `C[C@@H]1CN([C@@H](C)CO)C(=O)c2cc(NC(=O)Nc3ccc4c(c3)OCO4)ccc2O[C@@H](C)CCCCO[C@@H]1CN(C)Cc1ccc(C(F)(F)F)cc1`?
PAX8 inh HTS: inactive

Results for O=C(C[C@H]1CC[C@H]2[C@@H](COC[C@H](O)CN2C(=O)Cc2ccccc2)O1)NC1Cc2ccccc2C1 ?
PAX8 inh HTS: inactive

What do the screens show for `C[C@@H]1CCCCO[C@@H](CN(C)S(=O)(=O)c2ccc(Cl)cc2)[C@H](C)CN([C@H](C)CO)C(=O)c2cc(NC(=O)Nc3ccc(F)cc3)ccc2O1`?
PAX8 inh HTS: inactive

Results for O=C(N/N=C/c1cnc(N2CCCCC2)s1)c1ccc(C(F)(F)F)cc1 ?
CSC inhib: inactive; Gli-Sufu antag: inactive; Shn3 3UTR inh: inactive; PAX8 inh HTS: 73.5; Mdm2-MdmX inh: 68.9; Beta apoptosis: 103.8; Mdm2-MdmX conf: 58.1; FLuc counter: 37.4

Results for C#CCOCCOCCOCCNc1nc(N2CCN(C(=O)CCCCCCCCCCNC(=O)Cn3cc(C[C@@H](C)O)nn3)CC2)nc(N2CCN(C(=O)CCCCCCCCCCNC(=O)[C@@H]([C@H](C)CC)n3cc(CCCCCN)nn3)CC2)n1 ?
CSC inhib: 124; Gli-Sufu antag: inactive; Shn3 3UTR inh: inactive; Mdm2-MdmX inh: 98; Beta apoptosis: 84; Mdm2-MdmX conf: 77; FLuc counter: inactive

Results for CCN(CC)CCNC(=O)c1ccc(N2CCCCC2)c(NS(=O)(=O)c2ccc(C)cc2)c1 ?
CSC inhib: inactive; Gli-Sufu antag: inactive; Shn3 3UTR inh: inactive; Mdm2-MdmX inh: inactive; Beta apoptosis: inactive

How did Cc1cccc(NCc2ccccc2O)c1C do in these assays?
CSC inhib: inactive; Gli-Sufu antag: inactive; Shn3 3UTR inh: inactive; Mdm2-MdmX inh: inactive; Beta apoptosis: inactive

Results for COc1ccc(C(=O)Nc2ccc(Cl)c(S(=O)(=O)N3CCOCC3)c2)cc1 ?
CSC inhib: inactive; Gli-Sufu antag: inactive; Shn3 3UTR inh: inactive; PAX8 inh HTS: inactive; Mdm2-MdmX inh: inactive; Beta apoptosis: inactive

Results for Cn1c(=O)c2c(SCC(=O)N3CCCc4ccccc43)nc(CC(C)(C)C)nc2n(C)c1=O ?
CSC inhib: inactive; Gli-Sufu antag: inactive; Shn3 3UTR inh: inactive; Mdm2-MdmX inh: 69; Beta apoptosis: inactive; Mdm2-MdmX conf: inactive

Results for O=C(C[C@H]1C=C[C@H](NC(=O)C2CCOCC2)[C@H](CO)O1)NCC1CC1 ?
PAX8 inh HTS: inactive

How did Cn1c(=O)c(C(=O)Nc2ccccn2)c(O)c2ccccc21 do in these assays?
CSC inhib: inactive; Gli-Sufu antag: inactive; Shn3 3UTR inh: inactive; Mdm2-MdmX inh: 66.7; Beta apoptosis: inactive; Mdm2-MdmX conf: 60.4; FLuc counter: inactive

How did CCc1ccccc1Nc1nc(N)nc(COC(=O)c2cccn2C)n1 do in these assays?
CSC inhib: inactive; Gli-Sufu antag: inactive; Shn3 3UTR inh: inactive; Mdm2-MdmX inh: 54.1; Beta apoptosis: inactive; Mdm2-MdmX conf: 62.4; FLuc counter: 195.9
